Pf Dd2 growth = qHTS Primary assay for Inhibitors of Plasmodium falciparum Dd2 growth in vitro; Potency, µM (top dose mostly 28.9 µM), most hits filed as inhibitors; AID 1347417, 2020; actives 4.3% (n = 120,000); P. falciparum Dd2 growth, SYBR Green, 72 h; active = well fitted inhibition curve with a large enough effect; note: nearly all actives have a fitted effect of over 65% in size
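Readout: SYBR Green fluorescence, 485 nm excitation, 535 nm emission, after ~16 h lysis at 37C. Before that, Dd2-infected red cells (2.5% hematocrit) grew 72 h with compound, 29 uM top final concentration.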
Of the large screens only hits and unclear results are named; the others gave an inactive call. The full list was thinned out, with hits kept by preference.

CC(C)NC(=O)C1COC2(CCCCC2)N1C(=O)Cc1ccccc1 (stereo not drawn)	none
Cc1ccccc1C1CCCN1Cc1ncccc1C(=O)O (stereo not drawn)	none
Cc1ccccc1Oc1ncccc1CNC(=O)c1cnn2ccccc12	none
CC1(c2ccccc2)N(Cc2ccccc2)C(=O)OC12CCN(Cc1cccnc1N)CC2 (stereo not drawn)	none
COC[C@@H]1CN(S(=O)(=O)c2cc(F)ccc2OC)C[C@H]1C(N)=O	none
O=C(Cn1cc(SCc2ccccc2F)c2ccccc21)N1CCCCC1	none
CC(C)c1ccc(C2=CC(c3cccc(Cl)c3)n3c(nc4ccccc43)N2)cc1 (stereo not drawn)	Pf Dd2 growth 11.2µM
COc1cccc(N2CCN(c3nc4ccc(C(=O)c5ccccc5)cc4n4c(C)nnc34)CC2)c1	Pf Dd2 growth 6.31µM
O=C(N1CCCCC1)N1CCN(C2CCNCC2)C(=O)C1	none
O=C(c1nc2sccn2c1Br)N1CCN(c2ncccn2)CC1	none
O=C(c1n[nH]c2c1CCCC2)N1CCC2(CC1)NC(=O)N(c1ccccc1)N2	Pf Dd2 growth 3.16µM
Cc1ccc(-c2[nH]ncc2CN)cc1	none
Cc1c(C(=O)Nc2ccc(F)cc2)sc2nc[nH]c(=O)c12	none
c1ccc(Oc2ccccc2-c2cc3c(cn2)CN(Cc2ccncc2)CCN3)cc1	Pf Dd2 growth 8.9µM
O=C(NCC1CCN(c2cc(-c3ccccc3)[nH]n2)CC1)c1ccc[nH]1	none
Cc1c(C(C)NC(=O)Cn2ccc(=O)[nH]c2=O)cnn1-c1ccc(F)cc1F (stereo not drawn)	none
CCCc1cc(=O)oc2c3c(ccc12)OCN(Cc1ccccc1OC)C3	Pf Dd2 growth 3.2µM
c1ccc(-c2noc(-c3ccc(OC4CNC4)cc3)n2)cc1	none
COc1ccc(S(N)(=O)=O)cc1C(=O)N1CCOCC1CC(=O)O (stereo not drawn)	none
CN(Cc1ccccc1)C(=O)C1CC(=O)N(c2n[nH]c3cccc(F)c23)C1 (stereo not drawn)	none
Cc1ccccc1NC(=O)CSc1nc2ccccc2c2nc(CCn3cncc3C)nn12	none
CN1CC(=O)N(C2CCNC2)Cc2c(NC3CCCC3)ncnc21 (stereo not drawn)	none
COc1ccccc1N1CCN(c2ncc3c(n2)CCN(Cc2ccc(C)s2)C3)CC1	none
COc1ccc(NC(=O)c2c(NCc3ccc(C)o3)sc3c2CCC(C)C3)cc1 (stereo not drawn)	Pf Dd2 growth 8.9µM
COc1cc(OC)cc(C(=O)NC2CCCN(c3cc(-c4ccc(F)cc4)[nH]n3)C2)c1 (stereo not drawn)	none
O=C1CC2(CCN(Cc3ccc(F)cc3)CC2)Oc2ccccc2N1	none
COc1cccc(CC(=O)N2CC(N(C)Cc3cccnc3)C2)c1	none
CN1CCC(NC(=O)Cc2c[nH]c3ncc(-c4ccccc4)cc23)CC1	none
Cc1nn2c(c1-c1cccnc1N1CCOCC1)N(CC1CC1)CCC2	none
CN1CC2(CCN(Cc3ccc(CCC(C)(C)O)cc3)CC2)OC1=O	none
COc1ccc(-n2ncc(C(=O)Nc3ccc4c(c3)OCO4)c2C2CCN(C(=O)OC(C)(C)C)CC2)cc1	Pf Dd2 growth 6.31µM
COc1cc(CN2CCOCC2)ccc1OCC(O)CN1CCSCC1 (stereo not drawn)	none
O=C(CSc1nc2c(oc3ccccc32)c(=O)n1Cc1ccco1)Nc1ccccc1	none
C[C@H]1[C@@H]2[C@@H](O)C([C@H](C)C(=O)NCCN3CCOCC3)CC[C@@]2(C)CC[C@@H]1NC(=O)CC(C)(C)C (stereo partly drawn)	none
COc1ccc(C(=O)N2CCN(C(=O)c3nnn4c3COC(c3ccc(F)cc3)C4)CC2)cc1 (stereo not drawn)	none
C[C@]1(CO)[C@H]2Cc3sc(NC(=O)C4CCC4)nc3[C@@H](CC(=O)NCCN3CCOCC3)[C@]2(C)CC[C@H]1O	none
FC(F)(F)CN1C2CCC1CN(c1ccc(C(F)(F)F)cn1)C2	none
Cc1cccc(NC(=O)C2c3ccccc3C(=O)N(CC(C)C)C23CCCC3)n1 (stereo not drawn)	Pf Dd2 growth 3.5µM
Cc1ccccc1C(=O)Nc1ccc([C@H]2OCC(=O)N(C)[C@@H]2CO)cc1	none
O=C1CSC2(C(=O)N(Cc3ccccc3F)c3ccccc32)N1c1cccc(C(F)(F)F)c1 (stereo not drawn)	Pf Dd2 growth 7.1µM
CC1(c2ccccc2)N(Cc2cccnc2)C(=O)OC12CCN(C(=O)Cc1ccccc1)CC2 (stereo not drawn)	none
CN1C(=O)c2cccn2CC1C(=O)N1CCN(c2ncccn2)CC1 (stereo not drawn)	none
COc1ccc(NC(=O)c2c(NC(=O)c3cccc(C)c3)sc3c2CCC3)cc1	none
COc1ccc(/C=C/C(=O)Nc2ccc(Cl)c(Cl)c2)cc1	none
Fc1ccc(-c2noc([C@@H]3Cc4nc[nH]c4CN3Cc3ccccc3)n2)cc1Cl	none
C[C@@H]1CN(C2CCN(Cc3cnn(C)c3C3CC3)CC2)C[C@H](C)O1	none
COc1ccc(CN2COc3ccc4c(C)cc(=O)oc4c3C2)cc1	Pf Dd2 growth 10µM
O=C(CN1CCOCC1)N1CCC(N2C(=O)C3(CCCCC3)C2c2ccccc2)CC1 (stereo not drawn)	none
CCOC(=O)c1c(NC(=O)CS(=O)(=O)c2ccc(Cl)cc2)sc2c1CCCC2	none
CC(C)c1ccc(NC(=O)Cn2cc(S(=O)(=O)N3CCN(c4ccccc4F)CC3)c3ccccc3c2=O)cc1	Pf Dd2 growth 10µM
c1ccc(-n2cc(CN3CCCC(OCc4cccnc4)C3)nn2)cc1 (stereo not drawn)	none
CCC(CC)C(=O)NC[C@@H]1C=C(C)[C@H](Cc2nc3ccc(C)cc3[nH]2)C[C@H]1C(C)C	none
O=Cc1ccccc1-c1ccc(OC(F)(F)F)cc1	none
COc1ccc(C2C=C(c3ccc(Cl)cc3)Nc3nc(NC(=O)CCC(=O)O)nn32)cc1 (stereo not drawn)	none
COc1nccnc1NC1CCN(C(=O)c2ccc3nc[nH]c3c2)CC1	none
COc1ccc(NC(=O)c2c(NC(=O)c3ccc(Br)cc3)sc3c2CCCC3)cc1	none
COc1ccc(S(=O)(=O)N2Cc3ccccc3CC2C(=O)Nc2cccc(C)c2)cc1OC (stereo not drawn)	none
CC(C)(C)C(=O)N1CCN(CCC(=O)Nc2ccc(C(N)=O)cc2)CC1	none
CC(=O)N1CCN(C(=O)C[C@@H]2c3nc(NC(=O)C4CCC4)sc3C[C@@H]3[C@](C)(CO)[C@H](O)CC[C@]32C)CC1	none
CCCc1ccc(S(=O)(=O)N2CCc3nc4cc[nH]n4c(=O)c3C2)cc1	none
CNC(=O)Cn1nc(C2CCN(C(=O)Cc3ccsc3)CC2)c2c1CCOC2	none
Oc1ccccc1-c1nc2cnccn2c1Nc1ccc(Cl)cc1	Pf Dd2 growth 2.5µM
O=C(NCCc1ccccc1)c1ccc2c(c1)OCCN(c1ccccc1)C2	Pf Dd2 growth 10µM
CCCC(=O)N1Cc2ccccc2CC2(CCN(C)C2)C1 (stereo not drawn)	Pf Dd2 growth 11.2µM
O=C(NC1CCCC1)N1CC(Oc2ccc(-c3nc(-c4ccccc4)no3)cc2)C1	none
O=C(NCc1ccccc1)N1CCC(Oc2ncccc2C(=O)N2CCOCC2)C1 (stereo not drawn)	none
COCCNC(=O)C(NC(=O)c1ccc(C)cc1)C1CCN(C(=O)c2ccc(Cl)cc2)CC1 (stereo not drawn)	none
FC(F)(F)CN1C2CCC1CN(c1ncc(C(F)(F)F)cn1)C2	none
O=C(CCn1cncn1)N1CCOC(CC(c2ccccc2)c2ccccc2)C1 (stereo not drawn)	none
